We go through nine molecules from PubChem BioAssay (NCI).

Experiment [1] in a line: NCI Yeast Anticancer Drug Screen. Data for the rad50 strain (AID 155).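 Note: 0% = growth of vehicle-only cultures of the same strain.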 As to conditions: S. cerevisiae rad50 strain growth inhibition, active compounds read high. An outline of the steps:
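Inhibition values express reduced yeast growth in compound-treated cultures relative to vehicle-treated controls.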

Experiment [2] is described as follows: NCI Yeast Anticancer Drug Screen. Data for the mec2-1 strain (AID 157). The settings on record: S. cerevisiae mec2-1 strain, active compounds read high. An outline of the steps:
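Using mec2-1 yeast: add compound, measure growth, express inhibition versus vehicle-treated cultures.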

Experiment [3] can be described thus: NCI Yeast Anticancer Drug Screen. Data for the sgs1 mgt1 strain (AID 161).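 Note: 0% = growth of cultures given vehicle only.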 The settings on record: S. cerevisiae sgs1 mgt1 strain, active compounds read high. In outline: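 This yeast growth screen uses a strain with defined DNA-repair lesions; compound-treated growth is compared with vehicle-treated growth.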
The nature of experiment [4]: NCI Yeast Anticancer Drug Screen. Data for the cln2 rad14 strain (AID 165).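 Note: 0% = growth equal to vehicle treated cultures.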 As to conditions: S. cerevisiae cln2 rad14 strain, active compounds read high. An outline of the steps: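 Yeast strain cln2 rad14, bearing defects in cell cycle control and DNA repair, serves as the test system; values reflect growth inhibition compared with vehicle.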
Experiment [5] in a line: NCI Yeast Anticancer Drug Screen. Data for the bub3 strain (AID 167). The settings on record: S. cerevisiae bub3 mutant strain, active compounds read high. An outline of the steps: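 Steps: expose the mutant yeast strain to compound; grow alongside vehicle-treated cultures; measure growth; express inhibition against the vehicle cultures.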
Experiment [6] is described as follows: NCI Yeast Anticancer Drug Screen. Data for the mlh1 rad18 strain (AID 175). The settings on record: S. cerevisiae mlh1 rad18 strain growth inhibition, active compounds read high. An outline of the steps: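 Steps: expose repair-defective yeast to compound; measure growth; express inhibition against vehicle-treated controls.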
[7] abbreviates: at 5.0 µM (retest, dose inferred, filed as 0.5).
Where [8] appears, read: at 50.0 µM (retest, dose inferred, filed as 5.0).

The panel holds about 79,000 compounds, 15% with a hit somewhere; the sample as a whole holds those more often. Values without a mark were called inactive. Activity calls are given as the source filed them. Cut-off read from the data, not from the text of the source: active = growth inhibition above about 70%; inactive = the rest.

As to `CC(C)(Cl)C(Cl)CC/C(CBr)=C(\Cl)CCl` (configuration not stated), the growth inhibition in experiment [1] (setting [7]) was 28%; in experiment [1] (setting [8]) it was 98% (active); in experiment [1] (at 50.0 µM), 86.7% (active); in experiment [2] (setting [7]), 19%; in experiment [2] (setting [8]), 98% (active); in experiment [2] (at 50.0 µM), 89.9% (active). For the same molecule, the growth inhibition in experiment [3] (setting [7]) is 14%; in experiment [3] (setting [8]), 100% (active); in experiment [3] (at 50.0 µM), 91.5% (active); in experiment [4] (setting [7]) it was 26%; in experiment [4] (setting [8]), 98% (active); in experiment [4] (at 50.0 µM) it was 88.2% (active). Further, the growth inhibition in experiment [5] (setting [7]) is 27%; in experiment [5] (setting [8]), 100% (active); in experiment [5] (at 50.0 µM), 88.2% (active); in experiment [6] (setting [7]) it was 21%; in experiment [6] (setting [8]) it was 98% (active); in experiment [6] (at 50.0 µM), 1.35%.

Consider `CC(=O)Oc1cc(OC(C)=O)c2cc(Br)ccc2c1OC(C)=O`, for which the growth inhibition in experiment [1] (setting [7]) is -5%; in experiment [1] (setting [8]), 63%; in experiment [1] (at 50.0 µM), 87.5% (active); in experiment [2] (setting [7]) it was 3%; in experiment [2] (setting [8]) it was 47%; in experiment [2] (at 50.0 µM) it was 72.8% (active). Besides, the growth inhibition in experiment [3] (setting [7]) is -19%; in experiment [3] (setting [8]), 67%; in experiment [3] (at 50.0 µM) it was 62.8%; in experiment [4] (setting [7]) it was 0%; in experiment [4] (setting [8]), 37%; in experiment [4] (at 50.0 µM), 70.2% (active). The growth inhibition in experiment [5] (setting [7]) was 0%; in experiment [5] (setting [8]), 65%; in experiment [5] (at 50.0 µM), 94.1% (active); in experiment [6] (setting [7]) it was 5%; in experiment [6] (setting [8]), 69%; in experiment [6] (at 50.0 µM), 90.7% (active).

`CCCCSc1nc2c([nH]1)c(=S)n(C)c(=S)n2C`: the growth inhibition in experiment [1] (setting [7]) is 2%; in experiment [1] (setting [8]), 80% (active); in experiment [1] (at 50.0 µM), 63.5%; in experiment [2] (setting [7]), 20%; in experiment [2] (setting [8]), 91% (active); in experiment [2] (at 50.0 µM), 82% (active). The growth inhibition in experiment [3] (setting [7]) is 12%; in experiment [3] (setting [8]), 67%; in experiment [3] (at 50.0 µM) it was 55.5%; in experiment [4] (setting [7]), -5%; in experiment [4] (setting [8]), 85% (active); in experiment [4] (at 50.0 µM) it was 69.7%. Also, the growth inhibition was -12% in experiment [5] (setting [7]); 92% (active) in experiment [5] (setting [8]); 66.3% in experiment [5] (at 50.0 µM); -7% in experiment [6] (setting [7]); 86% (active) in experiment [6] (setting [8]); 81.2% (active) in experiment [6] (at 50.0 µM).

`COc1ccc(/C=C2\C(=O)N(C)C(=O)c3cc(OC)c(OC)cc32)cc1OC`: the growth inhibition in experiment [1] (setting [7]) is 1%; in experiment [1] (setting [8]), 12%; in experiment [1] (at 50.0 µM) it was 61.4%; in experiment [2] (setting [7]), 0%; in experiment [2] (setting [8]), 16%; in experiment [2] (at 50.0 µM), 47.5%. The growth inhibition in experiment [3] (setting [7]) was -3%; in experiment [3] (setting [8]), -4%; in experiment [3] (at 50.0 µM), 62.9%; in experiment [4] (setting [7]), 0%; in experiment [4] (setting [8]), 19%; in experiment [4] (at 50.0 µM) it was 46.6%. Besides, the growth inhibition is 5% in experiment [5] (setting [7]); 32% in experiment [5] (setting [8]); 39.5% in experiment [5] (at 50.0 µM); 2% in experiment [6] (setting [7]); 19% in experiment [6] (setting [8]); 65% in experiment [6] (at 50.0 µM).

In the case of `CCCC(O)[C@@]1(CC)CC(C)C(O)(C2(C)C[C@H](C)[C@@H](C(CC)C(=O)C(C)[C@@H](O)[C@H](C)C3OC(O)(C(CC)C(=O)O)[C@@H](C)C(O)C3CC)O2)O1` (some centres not stated), the growth inhibition in experiment [1] (setting [7]) was -9%; in experiment [1] (setting [8]), -13%; in experiment [1] (at 50.0 µM), 14.7%; in experiment [2] (setting [7]), -27%; in experiment [2] (setting [8]), -13%; in experiment [2] (at 50.0 µM) it was 23.1%. Also, the growth inhibition in experiment [3] (setting [7]) is -9%; in experiment [3] (setting [8]) it was -6%; in experiment [3] (at 50.0 µM), 23.3%; in experiment [4] (setting [7]), 0%; in experiment [4] (setting [8]), 28%; in experiment [4] (at 50.0 µM), 29.3%. For the same molecule, the growth inhibition was -10% in experiment [5] (setting [7]); -14% in experiment [5] (setting [8]); 25.9% in experiment [5] (at 50.0 µM); -10% in experiment [6] (setting [7]); -8% in experiment [6] (setting [8]); 85.9% (active) in experiment [6] (at 50.0 µM).

As to `CC(=O)OC1COC(n2ccc3cc(Br)c([N+](=O)[O-])cc32)C(OC(C)=O)C1OC(C)=O` (configuration not stated), the growth inhibition in experiment [1] (setting [7]) was -16%; in experiment [1] (setting [8]), 2%; in experiment [1] (at 50.0 µM), 69.7%; in experiment [2] (setting [7]) it was -5%; in experiment [2] (setting [8]) it was 8%; in experiment [2] (at 50.0 µM), 4.55%. Further, the growth inhibition is -25% in experiment [3] (setting [7]); 47% in experiment [3] (setting [8]); 78% (active) in experiment [3] (at 50.0 µM); -45% in experiment [4] (setting [7]); 3% in experiment [4] (setting [8]); 5.45% in experiment [4] (at 50.0 µM). Further, the growth inhibition in experiment [5] (setting [7]) was -23%; in experiment [5] (setting [8]), 71% (active); in experiment [5] (at 50.0 µM) it was 83.5% (active); in experiment [6] (setting [7]), -27%; in experiment [6] (setting [8]), 36%; in experiment [6] (at 50.0 µM) it was 47.9%.

For `Cc1ccc(S(=O)(=O)C(Br)CC(=O)c2ccccc2)cc1` (configuration not stated), the growth inhibition is 64% in experiment [1] (setting [7]); 96% (active) in experiment [1] (setting [8]); 99% (active) in experiment [1] (at 50.0 µM); 67% in experiment [2] (setting [7]); 97% (active) in experiment [2] (setting [8]); 99.8% (active) in experiment [2] (at 50.0 µM). For the same molecule, the growth inhibition in experiment [3] (setting [7]) was 67%; in experiment [3] (setting [8]), 97% (active); in experiment [3] (at 50.0 µM), 99.7% (active); in experiment [4] (setting [7]) it was 90% (active); in experiment [4] (setting [8]) it was 96% (active); in experiment [4] (at 50.0 µM), 99.5% (active). In addition, the growth inhibition is 59% in experiment [5] (setting [7]); 97% (active) in experiment [5] (setting [8]); 99.7% (active) in experiment [5] (at 50.0 µM); 63% in experiment [6] (setting [7]); 97% (active) in experiment [6] (setting [8]); 99.3% (active) in experiment [6] (at 50.0 µM).

For the molecule `COc1cccc(C2c3cc4c(cc3OC(N3CCCC3)C2C)OCO4)c1` (configuration not stated), the growth inhibition is -16% in experiment [1] (setting [7]); 74% (active) in experiment [1] (setting [8]); 85.2% (active) in experiment [1] (at 50.0 µM); -34% in experiment [2] (setting [7]); 82% (active) in experiment [2] (setting [8]); 82% (active) in experiment [2] (at 50.0 µM). For the same molecule, the growth inhibition in experiment [3] (setting [7]) is -27%; in experiment [3] (setting [8]), 54%; in experiment [3] (at 50.0 µM), 77.8% (active); in experiment [4] (setting [7]), -15%; in experiment [4] (setting [8]), 67%; in experiment [4] (at 50.0 µM), 76.3% (active). The growth inhibition in experiment [5] (setting [7]) is -30%; in experiment [5] (setting [8]), 88% (active); in experiment [5] (at 50.0 µM), 85% (active); in experiment [6] (setting [7]), -32%; in experiment [6] (setting [8]), 72% (active); in experiment [6] (at 50.0 µM) it was 80.1% (active).

For the molecule `Nc1ccc(O)c2c1C(=O)c1ccccc1C2O` (configuration not stated), the growth inhibition in experiment [1] (setting [7]) is -9%; in experiment [1] (setting [8]), 96% (active); in experiment [1] (at 50.0 µM), 94.8% (active); in experiment [2] (setting [7]) it was 4%; in experiment [2] (setting [8]), 95% (active); in experiment [2] (at 50.0 µM), 78.9% (active). Also, the growth inhibition in experiment [3] (setting [7]) is 32%; in experiment [3] (setting [8]), 97% (active); in experiment [3] (at 50.0 µM), 83.8% (active); in experiment [4] (setting [7]), -10%; in experiment [4] (setting [8]), 78% (active); in experiment [4] (at 50.0 µM), 54.8%. Moreover, the growth inhibition was 19% in experiment [5] (setting [7]); 96% (active) in experiment [5] (setting [8]); 81.5% (active) in experiment [5] (at 50.0 µM); 28% in experiment [6] (setting [7]); 98% (active) in experiment [6] (setting [8]); 94.5% (active) in experiment [6] (at 50.0 µM).
